Hit rate of the full screen: of about 310,000 compounds, about 3,900 (1.3%) were called active.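 How the source made its calls: active means compounds whose thallium flux B-score, printed positive for inhibition, exceeds three library SD while starting fluorescence stays within three; inactive means the rest.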 What follows is part of a selection rich in actives, with near analogues and random picks from the rest.

For this assay, the target named is Potassium voltage-gated channel subfamily KQT member 1 (Homo sapiens) (UniProt P51787). In words: inhibitors of human KCNQ1 channel, primary screen, cell-based, thallium flux, high-throughput (AID 2642).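 Further: channel opened by potassium depolarization with thallium stimulus after 20 min compound exposure.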 Conditions: CHO-K1 KCNQ1, FluxOR thallium flux fluorescence, at 10 µM; stronger effect = higher value.
Sequence of Potassium voltage-gated channel subfamily KQT member 1 (Homo sapiens) (P51787 whole entry, looked up): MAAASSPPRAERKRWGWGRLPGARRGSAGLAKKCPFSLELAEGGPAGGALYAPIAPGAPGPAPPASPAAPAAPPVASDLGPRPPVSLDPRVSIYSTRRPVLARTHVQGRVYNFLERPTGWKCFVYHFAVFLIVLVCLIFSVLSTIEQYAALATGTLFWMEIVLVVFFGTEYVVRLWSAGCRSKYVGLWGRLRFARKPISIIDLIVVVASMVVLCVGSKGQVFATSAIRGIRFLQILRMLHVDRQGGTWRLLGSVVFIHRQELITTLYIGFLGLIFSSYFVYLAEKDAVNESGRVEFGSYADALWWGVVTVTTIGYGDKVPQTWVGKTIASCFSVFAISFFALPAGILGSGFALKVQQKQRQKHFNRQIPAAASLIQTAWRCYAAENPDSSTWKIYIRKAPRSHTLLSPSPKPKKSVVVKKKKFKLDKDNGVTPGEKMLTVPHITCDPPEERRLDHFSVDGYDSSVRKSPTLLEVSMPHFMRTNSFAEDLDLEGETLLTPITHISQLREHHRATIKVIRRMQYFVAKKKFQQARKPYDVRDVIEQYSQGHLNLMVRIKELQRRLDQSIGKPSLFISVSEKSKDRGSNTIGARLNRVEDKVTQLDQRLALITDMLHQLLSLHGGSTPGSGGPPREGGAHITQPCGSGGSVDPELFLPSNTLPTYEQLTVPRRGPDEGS
Turning to `Cc1ccc(C(=O)c2c(NC(=O)c3ccncc3)sc3c2CCCC3)cc1`, the B-score entry was “inactive”.
Then `Fc1cccc(Cl)c1CSc1ccc(-c2ccco2)nn1`, with “inactive”.
For `O=C1N(c2ccccc2)C(=Nc2ccccc2)SC12CC2`, the B-score entry was “inactive”.
As to `CCOC(=O)c1oc2ccccc2c1NC(=O)c1cccs1`, the B-score result is “inactive”.
Next, `CC1(C)CC(=O)C=C(N2CCCC2)C1`: “inactive”.
Next, `CC(=O)N1CCC(C(=O)Nc2nc(-c3ccccc3)ns2)CC1`: “inactive”.
Then `COc1cccc(CNCCc2c[nH]c3ccccc23)c1OCc1ccccc1F`, with 8 (active); and `CCC(=O)Nc1ccc(C(=O)Nc2ccc3c(c2)C(=O)N(CC2CCCO2)C3=O)cc1` (stereo not drawn), with “inactive”; and `N#Cc1c(-c2ccccc2)nc(SCc2ccc([N+](=O)[O-])cc2)[nH]c1=O`, with “inactive”.
Regarding `COCCOC1CCN(C(=O)c2ccc(OC)c(OC3CCN(C(C)C)CC3)c2)CC1`, the B-score result was “inactive”.
Turning to `O=c1ccc2cc(S(=O)(=O)Nc3ccccc3F)ccc2o1`, the B-score entry was “inactive”.
Then `CN(c1cccc(NC(=O)Nc2ccc(Cl)cc2)c1)S(C)(=O)=O`, with 10 (active); and `COc1ccc(S(=O)(=O)N2CCCC(C(=O)NCCCn3ccnc3)C2)cc1OC` (stereo not drawn), with “inactive”; and `CC(C)(C)Cc1nnc(NC(=O)c2cc(-c3ccccc3)nc3ccccc23)s1`, with 11 (active).
Next, `C=CCn1c(-c2ccc3[nH]c(C)c(C)c3c2)n[nH]c1=S`: “inactive”.
With `COc1cc(CN2CCNC(=O)C2CC(=O)NCCc2ncccc2C)cc(OC)c1` (stereo not drawn), the B-score result was “inactive”.
Next, `CN(C)C(=O)c1ccc2c(c1)C1C3CCC(C3)C1C(c1ccccc1)N2` (stereo not drawn): 6 (active); `Cc1onc(-c2ccccc2)c1C(=O)NNC(=S)NC(=O)c1ccc(F)cc1`: “inactive”; `CCOC(=O)CC1C(=O)NCCN1c1nc2c(C)cccn2c(=O)c1/C=C1\SC(=S)N(C(C)CC)C1=O` (stereo not drawn): “inactive”.
Next, `COc1ccc(C)cc1NC(=O)NCCCCc1ccccc1`: “inactive”; `O=C1/C(=C/c2ccc(F)cc2)SC(=S)N1CCCC(=O)N1CCCCC1CCO` (stereo not drawn): “inactive”; `CCOC(=O)C1CCN(Cc2coc3ccc(Cl)cc3c2=O)CC1`: “inactive”.
Next, `O=C(Nc1ccc(Cl)c(Cl)c1)N1CC=C(c2ccccc2)CC1`: 11 (active); `O=C(CC1C(=O)NCCN1Cc1ccc(-c2ccccc2)cc1)NCc1ccncc1` (stereo not drawn): “inactive”; `CC1CCC2(CC1)NC(=O)N(CC(=O)c1cccn1C)C2=O` (stereo not drawn): 7 (active).
On to `O=C(NCC1CCCO1)c1cc(-c2ccccc2)nc2ccccc12` (stereo not drawn), for which the B-score result was “inactive”.
Next, `CN(C)/C=C(/C(=O)c1ccc(Cl)cc1)S(=O)(=O)c1ccccc1`: “inactive”.
For `O=C(NCCCN1CCCCC1)C1CC(=O)N(CCc2ccccc2)C1` (stereo not drawn), the B-score entry was “inactive”.
`CCOc1ccc(OCCSc2nc3ccccc3n2CC(=O)O)cc1`: the B-score result was “inactive”.
Turning to `CC(NC(=O)COC(=O)c1ccc2c(c1)OCO2)c1ccccc1` (stereo not drawn), the B-score result was “inactive”.
Next, `CCCN1C(=O)C(Cc2nc3ccccc3c(=O)n2-c2ccccc2)c2cc(C)ccc21` (stereo not drawn): “inactive”; `CCC(C)C(NC(=O)C1CCC(=O)N1C(=O)OCc1ccccc1)C(=O)NC(C(=O)N1CCCC1C(N)=O)C(C)CC` (stereo not drawn): “inactive”; `COc1ccc(OC)c(CCNC(=O)CCn2ccc3cc(S(=O)(=O)N4CCCC4)ccc32)c1`: “inactive”.
Then `COCc1cc(C)nc2sc3c(=O)n(-c4cccc5ccccc45)nnc3c12`, with “inactive”.
In the case of `Cn1nc(-c2ccc(Cl)cc2)c2cc(C(=O)NCc3ccco3)sc21`, the B-score was 6 (active).
As for `Oc1cccc(/C=N/Nc2ccc(Cl)nn2)c1O`, the B-score entry is “inactive”.
Then `COC(=O)C[n+]1cccc2ccccc21`, with 8 (active); and `Cc1cccc(NC(=S)Nc2ccc3cn[nH]c3c2)c1`, with “inactive”.
Turning to `CN(C)C(=O)c1ccc(NC(=O)c2ccccc2-c2ccccc2)cc1`, the B-score entry was “inactive”.
Next, `CC(=O)NNC1=Nc2ccccc2N(C)C(C)C1` (stereo not drawn): “inactive”.
Then `COc1cc(OC)c(S(=O)(=O)Nc2ccccc2C(=O)O)cc1S(=O)(=O)Nc1ccccc1C(=O)O`, with “inactive”; and `Cc1cc(OCC(=O)N2CCN(c3ncccn3)CC2)ccc1Cl`, with “inactive”.
Then `CC(=O)N1c2ccc(S(=O)(=O)N3CCCC(C(=O)NCc4ccc(Cl)cc4)C3)cc2CC1C` (stereo not drawn), with “inactive”.
Regarding `O=C1c2ccccc2C(=O)c2c1cccc2N1CCN(C/C=C/c2ccccc2)CC1`, the B-score result is “inactive”.
Then `Fc1ccccc1COc1cccc2cccnc12`, with “inactive”.
Consider `COc1cc(C(=O)Nc2oc(-c3ccccc3)c(-c3ccccc3)c2C#N)cc(OC)c1OC`, for which the B-score result is “inactive”.
In the case of `CCC(=O)OCc1c(C(F)(F)F)nn(C)c1Oc1cccc(C(F)(F)F)c1`, the B-score result was “inactive”.
On to `CCN(CC)CCN(C(=O)c1cc(Cl)sc1Cl)c1nc2cc3c(cc2s1)OCO3`, for which the B-score was 7 (active).
Then `CCCCNCc1ccc(SC)cc1`, with “inactive”; and `CCOc1ccc(CCNC(=O)COC(=O)CCS(=O)(=O)c2ccc(C)cc2)cc1OCC`, with “inactive”; and `O=C1c2ccccc2C(=O)c2c1cccc2N1CCN(CCO)CC1`, with “inactive”.
Then `COc1ccc(C2CC(c3cccs3)=NN2c2ccccc2)cc1` (stereo not drawn), with “inactive”; and `O=C(NC1CCC(O)CC1)c1ccccc1OCc1ccc(F)cc1` (stereo not drawn), with “inactive”; and `Cc1ccc(OCCCCc2c(C)n[nH]c2C)cc1`, with “inactive”.
Then `Clc1ccccc1CSc1nnc(-c2ccco2)c(-c2ccco2)n1`, with 11 (active); and `CC1(C)Cc2c(cnn2-c2cccc(F)c2)C(NC(=O)c2cc[n+]([O-])cc2)C1` (stereo not drawn), with “inactive”; and `CC[n+]1cc(C)ccc1/C=C/c1ccc(N(C)C)cc1`, with 14 (active).
Regarding `CCc1ccc(CN(C)C(=O)C2CCC(=O)N(Cc3cccc(OC)c3)C2)nc1` (stereo not drawn), the B-score entry was “inactive”.
Then `Cc1ccccc1NC(=O)NCC1CCN(Cc2cccc(Cl)c2)CC1`, with “inactive”.
On to `COc1cccc(C2CC(c3ccccc3)=NN2S(=O)(=O)c2ccccc2)c1OC` (stereo not drawn), for which the B-score entry is “inactive”.
Next, `O=C(Nc1ccc2ccccc2c1)Nc1ccc2snnc2c1`: 8 (active); `Cc1cccc(CN2CCC(n3nccc3NC(=O)c3ccccc3C)CC2)n1`: “inactive”.
On to `Cc1nc2ccccc2cc1OCc1ccc(F)cc1`, for which the B-score was 11 (active).
Next, `CSc1ccccc1NC(=O)c1cnc2sc(C)cn2c1=O`: “inactive”.
With `Cc1nc(N2CCN(c3ccccn3)CC2)c2c(C)c(C(=O)Nc3ccc(F)c(Cl)c3)sc2n1`, the B-score is 13 (active).
Next, `COc1ccccc1C(c1nnnn1CC1CCCO1)N1CCN(c2ccccc2)CC1` (stereo not drawn): “inactive”.
On to `COC(=O)[C@H](Cc1ccccc1)NC(=O)Nc1ccc(OC)cc1`, for which the B-score result is “inactive”.
Turning to `CNC(=S)N1N=C(c2ccccc2)CC1c1ccc(Br)cc1` (stereo not drawn), the B-score result is “inactive”.
Then `Cc1nc(C(=O)N2CCCC(C(=O)c3ccc(Cl)cc3)C2)cs1` (stereo not drawn), with “inactive”; and `O=C(NCc1ccccc1Cl)C1CCN(S(=O)(=O)N2CCOCC2)CC1`, with “inactive”.
On to `CC(C)N(C(=O)c1ccc(-c2ccccc2F)cc1)C(C)C`, for which the B-score entry is “inactive”.
For the compound `COCCn1c(N)c(NCc2ccccc2)c(=O)[nH]c1=O`, the B-score result is “inactive”.
Next, `COc1ccc(S(=O)(=O)N2CCN(C)CC2)c(C)c1`: “inactive”.
Then `CSCCC(NS(=O)(=O)/C=C/c1ccccc1)C(=O)N1CCC(C)CC1` (stereo not drawn), with “inactive”; and `O=C(Nc1ccc(F)cc1)c1cccnc1N1CCOCC1`, with 10 (active); and `COc1cccc(COC(=O)C2CCN(S(=O)(=O)c3cccs3)CC2)c1OC`, with “inactive”.
As to `Cc1ccc(C(=O)c2c(NC(=O)c3ccccc3)sc(C)c2C)cc1`, the B-score was 6 (active).
Then `O=C(NCc1ccccc1Cl)C1CCN(S(=O)(=O)c2cccc3nonc23)CC1`, with “inactive”.
As to `CC(=O)N1CCCc2cc(S(=O)(=O)N3CCCC(C(=O)NCc4ccc(Cl)cc4)C3)ccc21` (stereo not drawn), the B-score result is “inactive”.
Next, `CC(=O)Nc1ccc(C(=O)N(C2=NC(C)CS2)c2ccc(Cl)cc2)cc1` (stereo not drawn): “inactive”.
Next, `S=C(NCCc1ccccc1)Nc1ccccc1`: “inactive”; `O=C(Nc1ccccc1N1CCCC1)c1ccc2ccccc2c1`: “inactive”; `CCCN(CC1COc2ccccc2O1)C(=S)Nc1ccc(C)cc1` (stereo not drawn): “inactive”.
Next, `CC1(C)CC(N2CCN(C(c3ccccc3)c3ccccc3)CC2)=CC(=[N+]2CCCCC2)C1`: 9 (active); `CCOC(=O)C1CCCN(C(=O)CN(c2ccc(OC)cc2)S(=O)(=O)c2c(C)noc2C)C1` (stereo not drawn): “inactive”.
On to `O=C(NCCN1CCOCC1)c1ccc(/C=C2\Sc3ccccc3N(Cc3ccc(F)cc3)C2=O)cc1`, for which the B-score was 10 (active).
`O=C(CSc1nnc(SCc2ccc(F)cc2)s1)Nc1ccc(C(=O)O)cc1`: the B-score result is “inactive”.
In the case of `Cc1ccc2nc(C)c3c(c2c1)N(c1ccccc1)CC3`, the B-score was 7 (active).
Turning to `COc1ccc(CN(C)C(=O)Cc2c[nH]c3ccccc23)c(OC)c1OC`, the B-score result is “inactive”.
Next, `FC(F)(F)c1cccc(NC(=S)Nc2cccc(Cl)c2)c1`: 18 (active).
Next, `COc1cc(OC)c(OC)cc1/C=N/Nc1ncnc2c1[nH]c1ccc(C)cc12`: “inactive”; `CN(C)c1ccc(/C=N\S(=O)(=O)c2ccccc2)cc1`: “inactive”.
Next, `COC(=O)c1cccc(N(C(=O)CNC(=O)c2cccs2)C(C(=O)NCC2CCCO2)c2ccc(OC)c(OC)c2)c1` (stereo not drawn): “inactive”; `CCC(C)NC(=O)CN(C1CCCCC1)S(C)(=O)=O` (stereo not drawn): “inactive”.
As for `Nc1nnnn1/N=C/c1cc([N+](=O)[O-])ccc1O`, the B-score entry was “inactive”.
Take `O=C(c1ccccc1)N1N=C(c2ccccc2O)CC1c1ccc(Br)cc1` (stereo not drawn): the B-score entry is “inactive”.
For `Cc1c(Cl)cccc1NC(=O)NCCCN1CCCC1=O`, the B-score entry is “inactive”.
In the case of `COc1cc(CC(=O)Nc2nc(-c3ccc(F)c(F)c3)cs2)cc(OC)c1OC`, the B-score entry is “inactive”.
Take `COc1cccc(C(O)c2nc3ccccc3n2C)c1` (stereo not drawn): the B-score result was “inactive”.
For the compound `COc1cccc(N(CC(=O)NC2CCCC2)C(=O)Cn2nnc(-c3ccc(C)o3)n2)c1`, the B-score result was “inactive”.
As for `CC(C)CN(Cc1c(O)ccc2c(=O)c(-c3ccccc3)coc12)CC(C)C`, the B-score entry is “inactive”.
In the case of `CC1(C)NC(=O)N(CC(=O)Nc2cc(C(F)(F)F)cc(C(F)(F)F)c2)C1=O`, the B-score entry was “inactive”.
`CCOC(=O)CC1COCCN1C(=O)c1cc(COc2ccc(F)c(F)c2)on1` (stereo not drawn): the B-score result was “inactive”.
Turning to `CCCCSc1[nH]c(=O)c(C(=O)OCC)cc1C#N`, the B-score result was “inactive”.
Consider `COc1ccc2c(c1)c(=O)c(C(=O)c1ccc(Cl)cc1)cn2CC(=O)Nc1ccc(F)cc1`, for which the B-score result was “inactive”.
Next, `O=C(NN1CCOCC1)c1cccc(F)c1`: “inactive”.
Next, `COc1ccc(C(=O)N2CCc3cc(OC)c(OC)cc3C2c2cccc([N+](=O)[O-])c2)cc1` (stereo not drawn): 7 (active).
For the compound `CCN=C1S/C(=C\c2cc(Br)ccc2OCC(=O)OCC)C(=O)N1CC`, the B-score entry is “inactive”.
